Reference: PubChem BioAssay AID504832 (National Center for Advancing Translational Sciences (NCATS), 2011)
Screen size: about 310,000 compounds; about 18,000 (5.8%) were called active. About 22% were inconclusive and are not listed. This is one part of a sample in which actives are shown more often than they occur. A number with no mark means an inactive call. Calls follow the shape of the dose curve; as a rule, active = well fitted inhibition curve with a large enough effect; inconclusive = small, poorly fitted or top-dose-only effect, or another doubt; inactive = no such curve, though single readings can be large or run the other way.

Experiment: Primary qHTS for delayed death inhibitors of the malarial parasite plastid, 48 hour incubation
Conditions: P. falciparum luciferase growth in erythrocytes; series mostly up to 28.7 µM; activity change, negative = inhibition: at the top concentration
How it was run: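 A one-generation exposure of luciferase-tagged malaria parasites in RPMI 1640/Albumax erythrocyte culture, 37 C and 5% CO2. Inhibition is inferred from decreased luminescence after adding detection reagent.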
% is scaled to controls: 0 for no effect and ±100 for the full control effect; potency is read from the fitted curve at half-maximal effect.

Row | SMILES | Potency | activity change, negative = inhibition
1 | Cc1ccc(NC(=O)[C@H](Cc2ccccc2)NC(=O)C2CCNCC2)cc1 | – | 17.4%
2 | Cc1cccc(OCC(=O)NCCCNC(=O)c2ccccn2)c1 | – | -12%
3 | COc1ccc(N2CCN(C(=O)CNC(=O)c3ccc(Br)o3)CC2)cc1 | – | -1.91%
4 | COCCNC(=O)C(c1ccc(C)o1)N(Cc1cccs1)C(=O)c1snc(C(N)=O)c1N (configuration not stated) | – | -9.83%
5 | COc1ccc(Cn2c(-c3ccc(Cl)cc3)c[n+]3ccccc23)cc1 | 0.522 µM (active) | –
6 | Cc1ccc(OCCOc2cccc(/C=N/NC(N)=O)c2)cc1 | – | 59.9%
7 | CC(C)(C)c1ccc(NC(=O)COC(=O)CCc2nc3ccccc3c(=O)[nH]2)cc1 | – | 36.9%
8 | CSc1nc(N)c(C#N)c(-c2ccccc2Cl)c1C#N | – | 3.07%
9 | O=C(Cc1c(Cl)cccc1Cl)NC1CC1 | – | 1.57%
10 | COc1cc2ccccc2cc1C(=O)Nc1ccccc1C | – | 194%
11 | O=C(Nc1cccc(Cl)c1Cl)c1ccccc1NC(=O)C1CC=CCC1C(=O)O (configuration not stated) | – | 3.31%
12 | COc1ccc(NC(=O)CSc2nc(C)cs2)cc1 | – | 29.2%
13 | CCCCn1c(-c2cccc(C)c2)nc2cc3[nH]c(=O)c(C(C)C)nc3cc21 | 9.28 µM (active) | –
14 | O=C(CN1CCN(S(=O)(=O)/C=C/c2ccccc2)CC1)Nc1ccc(N2CCOCC2)cc1 | – | -23.2%
15 | COc1cc(OC)cc(-c2c(-c3cccs3)c3cc(-c4ccc(OC)cc4F)ccc3n2C)c1 | 13.1 µM (active) | –
16 | CCCN(C(=O)c1nc2nccc(C)n2n1)c1c(N)n(Cc2ccccc2)c(=O)[nH]c1=O | – | -14%
17 | CCOC(=O)C(Cc1ccccc1)NC(=O)CCC(=O)c1ccc(OC)cc1 (configuration not stated) | – | -19.8%
18 | CCCN(CC(=O)Nc1ccccc1C)C(=O)c1ccc2[nH]c3c(c2c1)CC(C)CC3 (configuration not stated) | 10.4 µM (active) | –
19 | COc1ccc(CCc2nc(-c3cccs3)no2)cc1 | – | 66%
20 | CCN(c1ccccc1)S(=O)(=O)c1cccc(C(=O)O)c1 | – | 0%
21 | O=C(CN1CCCCCC1)Nc1ccc(S(=O)(=O)N2CCCCC2)cc1 | – | -21.4%
22 | O=C(CC1Nc2ccccc2NC1=O)Nc1ccccc1 (configuration not stated) | 11.7 µM (active) | –
23 | CCC(=O)Nc1ccc(Nc2nc(Cl)nc(Nc3ccc(NC(=O)CC)cc3)n2)cc1 | – | 21.1%
24 | C=CCN1CCN(C(=O)CCCc2ccccc2)CC1 | – | -10.1%
25 | O=C1C2CCCN2C(=O)N1CCCCN1CCN(c2cccc(C(F)(F)F)c2)CC1 (configuration not stated) | – | -19.8%
26 | Cc1ccc(-n2ncc3c2CC(C)(C)CC3NC(=O)CCc2cnn(C)c2)cc1 (configuration not stated) | – | -10.4%

Row | SMILES | Potency | activity change, negative = inhibition
27 | O=C(CCc1nnc(Cc2ccc3c(c2)OCO3)o1)NCCc1ccccc1Cl | – | 2.13%
28 | CC(C)c1ccc(NC(=O)COC(=O)c2ccc(CN3CCCC3=O)cc2)cc1 | – | 1.29%
29 | Cc1ccccc1C(=O)NC(=S)Nc1ccc(N2CCN(C(=O)c3ccccc3)CC2)cc1 | – | -9.42%
30 | CN(C)S(=O)(=O)c1ccc(N2CCCC2)c(C(=O)NCc2ccccc2)c1 | – | -7.21%
31 | COc1ccc(CCN(C)C(=O)C23CC4CC(CC(Cl)(C4)C2)C3)cc1OC | – | -2.28%
32 | c1ccc2c(NCC3CCCO3)nc(-c3ccncc3)nc2c1 (configuration not stated) | 13.1 µM (active) | –
33 | CCc1cccc(CC)c1NC(=O)COc1ccccc1C(=O)c1cc(C#N)c(=O)n(C2CCCCC2)c1 | 5.86 µM (active) | –
34 | CCOC(=O)C1CCN(C(=O)C2CCN(S(=O)(=O)c3c(C)noc3C)CC2)CC1 | – | -3.05%
35 | O=C(COc1ccccc1Cl)Nc1ccccc1C(=O)NC1CC1 | – | -4.82%
36 | CCCc1cc(=O)[nH]c(SCC(=O)N2C(C)CCCC2C)n1 (configuration not stated) | – | 10.6%
37 | C=CCOc1c(CNn2cn[nH]c2=S)cccc1OC | – | 11.7%
38 | CSc1ccccc1NC(=O)c1cnc2sc(C)cn2c1=O | – | 74.1%
39 | COc1ccccc1CNS(=O)(=O)c1c(C)[nH]c(C)c1C(=O)N1CCCCC1 | – | 3.9%
40 | CC(C)Nc1ncnc2c1nnn2Cc1ccccc1 | – | -4.05%
41 | CCCCNC(=O)CN1C(=O)NC(Cc2ccccc2)(Cc2ccccc2)C1=O | – | -9.93%
42 | Cc1ccccc1C(=O)Nc1ccccc1NC(=O)c1ccccc1C | – | 1.11% [at 0.00184 µM]
43 | C=CCN1CN(S(=O)(=O)c2ccc(OC)cc2)c2nc3ccccc3nc21 | – | -20.2%
44 | CC(=O)C(C)n1cnc2scc(-c3ccc(C)cc3)c2c1=O (configuration not stated) | – | -5.93%
45 | COc1ccc(CNS(=O)(=O)c2ccc(-c3cnc(C4CC4)o3)cc2)cc1 | – | 5.18%
46 | COc1ccc2c(C(=O)c3ccc(C)cc3)n(CCC(N)=O)[n+]([O-])c2c1 | – | -1.7%
47 | Cc1ccc(N(C(=O)c2snc(C(N)=O)c2N)C(C(=O)NCC2CCCO2)c2c[nH]c3ccccc23)cc1 (configuration not stated) | 7.38 µM (active) | –
48 | CC1CCN(S(=O)(=O)c2ccc3c(ccn3CC(=O)O)c2)CC1 | – | 24.8%
49 | COc1ccc2nc(N3CCN(C(=O)c4ccc([N+](=O)[O-])o4)CC3)sc2c1 | 1.31 µM (active) | –
50 | O=C(Cn1c(-c2ccc(Cl)cc2)noc1=O)N1CCN(c2ccccc2F)CC1 | 11.7 µM (active) | –
51 | CCCCn1c(N)c(N(CC(C)C)C(=O)CN(C)S(=O)(=O)c2ccc(F)cc2)c(=O)[nH]c1=O | – | -18.4%
52 | COc1ccc(OC)c(NC(=O)Cc2cccs2)c1 | – | -3.98%
